Assay results reported in PubChem BioAssay AID1044 (The Scripps Research Institute Molecular Screening Center, 2008).
Among all 16,000 compounds or so, about 240 (1.5%) were called active. The list comes from a sample in which actives are over-represented; it also holds similar structures and randomly drawn compounds. Unmarked numbers belong to inactive results. No stated cut-off is given here; in the data, active means activation above about 80%; inactive means the rest.

What follows are molecules tested against Sphingosine 1-phosphate receptor 1 (Homo sapiens) (UniProt P21453) (assay: S1P1 (human) receptor agonism (AID 1044)). Conditions: S1P1 agonist cell-based reporter assay; at 4.5 µM; active compounds read high.
Chain of Sphingosine 1-phosphate receptor 1 (Homo sapiens) (P21453 whole entry, looked up): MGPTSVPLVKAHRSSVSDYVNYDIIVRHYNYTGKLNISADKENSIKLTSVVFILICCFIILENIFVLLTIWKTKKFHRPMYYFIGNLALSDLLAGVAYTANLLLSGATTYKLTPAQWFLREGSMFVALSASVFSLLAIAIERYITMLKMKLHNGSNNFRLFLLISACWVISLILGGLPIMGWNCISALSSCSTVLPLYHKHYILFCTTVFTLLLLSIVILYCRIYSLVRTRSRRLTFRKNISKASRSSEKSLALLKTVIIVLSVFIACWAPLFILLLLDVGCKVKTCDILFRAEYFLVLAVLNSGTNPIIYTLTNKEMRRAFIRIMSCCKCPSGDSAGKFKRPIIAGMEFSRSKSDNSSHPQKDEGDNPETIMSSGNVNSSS

Row | SMILES | activation
1 | CCOC(=O)c1c(-c2ccco2)csc1NC(=O)Nc1ccc(Cl)cc1 | -5.82%
2 | Cc1nc(C(F)(F)F)ccc1C(=O)NCCNc1ncccc1C(F)(F)F | 3.52%
3 | CN1CCN(c2ccc(NC(=O)c3ccccc3)cc2)CC1 | 15.7%
4 | Cn1ncc(Br)c1NC(=O)C(C)(C)C | 1.4%
5 | CCOC(=O)c1c(NC(=S)Nc2ccccc2)sc2c1CCN(C)C2 | -17.2%
6 | O=C(O)c1ccccc1Nc1ccccc1F | 2.49%
7 | Cc1ccc(NC(C(=O)O)c2ccccc2)cc1 (centres undefined) | 81.5% (active)
8 | Clc1ccc(-c2csc(-c3cnccn3)n2)s1 | 1.06%
9 | Cc1nn(S(=O)(=O)c2ccc(Cl)cc2)cc1-c1ccccc1 | -1.3%
10 | Cc1nc(-c2ccc(NC(=O)COCC(=O)O)cc2)cs1 | -4.96%
11 | O=C(O)c1nccnc1C(=O)O | -16.2%
12 | O=C1CC(c2ccccc2)C(=O)N1Cc1cccs1 (centres undefined) | 1.62%
13 | NNC(=O)COc1ccc(C2SCCS2)cc1 | -2.77%
14 | S=C(SCc1ncon1)N1CCSCC1 | -1.22%
15 | Cc1csc(/N=C/N(C)C)c1C#N | -3.89%
16 | NNC(=O)c1cc2ccccc2s1 | 8.06%
17 | Cc1cc(C)n(/N=c2\sc(-c3ccccc3)cn2C2CC3C=CC2C3)c(=O)c1C#N (centres undefined) | -8.12%
18 | Cn1nc(-c2ccccc2)cc1N | -14.4%
19 | COc1cc(-c2n[nH]c(=S)n2Cc2ccccc2)cc(OC)c1OC | -18.1%
20 | NNC(=O)c1csc(COc2ccc(C3SCCS3)cc2)n1 | 83% (active)
21 | O=C(NCc1cccnc1)c1ccccc1NC(=O)c1c(F)cccc1F | 10.3%
22 | N#CCCSc1sc(=S)sc1SCCC#N | 2.11%
23 | O=C(Nc1ccccc1C(=O)NCc1c(F)cccc1Cl)c1ccccc1Cl | 15.3%
24 | NC(N)=N/C(N)=N/c1nnc(C(F)(F)F)s1 | -5%
25 | NC(=O)c1sccc1Br | -10.4%
26 | CNC(=O)c1ccccc1Sc1ccccc1C(=O)NC | -10.2%
27 | Cc1nc(C(=O)NNC(=S)Nc2ccccc2C(F)(F)F)cs1 | -8.43%
28 | N#CC(C#N)=CNc1c(F)cccc1Cl | 48.9%
29 | O=C(c1cnn(-c2ccc(Cl)cc2)n1)c1cccs1 | 3.48%
